Source: PubChem BioAssay AID1159580 (chemical genetic matrix, 2015)
Values joined by “and” are separate entries in the source; they are usually repeats but may differ in a detail not shown here. Equal values may be shown once. About 2,000 (36%) of roughly 5,500 compounds were called active. Inconclusive results (about 18%) are left out. Rule as the data show it: active = normalized growth mostly below about 0.91 (no sharp cut-off); inconclusive = no clear call, values can overlap the other calls; inactive = mostly above about 0.92. This is one part of the list.

Test: chemical genetic growth profiling, strain panel (AID 1159580);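 also: tested at 20 µM; growth read once vehicle control cultures reached saturation at 30 °C; 1 = growth at the plate median or of vehicle wells; lower values mean less growth of the strain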
Details: S. cerevisiae deletion strains, growth OD

Measured: normalized growth

CC12CCCC(O)(C1)C1CC(C)(C)C1CC2 (configuration not stated)
active: locus YDR137W, strain rgp1, active compounds read low 0.8 | locus YDR159W, strain sac3, active compounds read low 0.841 | locus YDR392W, strain spt3, active compounds read low 0.37 | locus YER155C, strain BEM2 (second series), active compounds read low 0.795
inactive: locus YAL013W, strain DEP1, active compounds read low 1.02 | locus YAL021C, strain ccr4, active compounds read low 1 | locus YAL026C, strain drs2, active compounds read low 1 | locus YAL030W, strain snc1, active compounds read low 0.985 | locus YBL061C, strain skt5, active compounds read low 0.993 | locus YBR009C, strain hhf1, active compounds read low 0.947 | locus YBR021W, strain FUR4, active compounds read low 1 | locus YBR023C, strain chs3, active compounds read low 0.951 | locus YBR171W, strain sec66, active compounds read low 0.987 | locus YBR229C, strain ROT2, active compounds read low 1 | locus YBR231C, strain swc5, active compounds read low 0.977 | locus YBR279W, strain paf1, active compounds read low 0.959 | locus YCL011C, strain gbp2, active compounds read low 0.965 | locus YCL016C, strain dcc1, active compounds read low 0.971 | locus YCL029C, strain bik1, active compounds read low 1 | locus YCL061C, strain MRC1, active compounds read low 0.962 | locus YCL069W, strain vba3, active compounds read low 0.998 | locus YCR088W, strain abp1, active compounds read low 0.993 | locus YDL005C, strain med2, active compounds read low 1 | locus YDL035C, strain GPR1, active compounds read low 1 | locus YDL040C, strain nat1, active compounds read low 0.997 | locus YDL074C, strain BRE1, active compounds read low 1.03 | locus YDL101C, strain DUN1, active compounds read low 1.03 | locus YDL134C, strain PPH21, active compounds read low 1.03 | locus YDL185W, strain tfp1, active compounds read low 1.02 | locus YDL192W, strain arf1, active compounds read low 0.984 | locus YDR001C, strain nth1, active compounds read low 1 | locus YDR069C, strain doa4, active compounds read low 0.951 | locus YDR101C, strain arx1, active compounds read low 0.985 | locus YDR162C, strain NBP2, active compounds read low 0.997 | locus YDR195W, strain ref2 0.949 | locus YDR297W, strain sur2, active compounds read low 0.927 | locus YDR318W, strain mcm21, active compounds read low 1.02 | locus YDR334W, strain swr1, active compounds read low 1.04 | locus YDR335W, strain msn5, active compounds read low 1 | locus YDR388W, active compounds read low 1.01 | locus YDR502C, strain sam2, active compounds read low 1.05 | locus YEL003W, strain gim4, active compounds read low 0.942 | locus YEL037C, strain rad23, active compounds read low 1 | locus YEL061C, strain CIN8 (second series), active compounds read low 1 | locus YEL061C, strain CIN8, active compounds read low 1 | locus YER015W, strain faa2, active compounds read low 1.01 | locus YER016W, strain bim1, active compounds read low 0.995 | locus YER110C, active compounds read low 1.02 | locus YER111C, strain swi4, active compounds read low 1 | locus YER155C, strain BEM2, active compounds read low 0.994 | locus YER167W, strain BCK2, active compounds read low 0.992 | locus YFR010W, strain ubp6, active compounds read low 0.979 | locus YGL078C, strain dbp3, active compounds read low 1.05 | locus YGL086W, strain mad1, active compounds read low 1.02 | locus YGL167C, strain pmr1, active compounds read low 0.999 | locus YGL173C, strain kem1, active compounds read low 0.977 | locus YGL227W, strain vid30, active compounds read low 0.998 | locus YGL240W, strain doc1, active compounds read low 0.915 | locus YGL248W, strain PDE1, active compounds read low 1.03 | locus YGL253W, strain hxk2, active compounds read low 0.991 | locus YGR135W, strain pre9, active compounds read low 1.08 | locus YGR252W, strain gcn5, active compounds read low 1.09 | locus YHR013C, strain ard1, active compounds read low 1.01 | locus YHR027C, strain rpn1, active compounds read low 1 | locus YHR030C, strain SLT2, active compounds read low 0.945 | locus YHR079C, strain IRE1 (second series), active compounds read low 1.01 | locus YHR079C, strain IRE1, active compounds read low 0.971 | locus YHR094C, strain hxt1, active compounds read low 1.01 | locus YHR129C, strain ARP1, active compounds read low 1.01 | locus YHR142W, strain chs7, active compounds read low 0.923 | locus YHR200W, strain rpn10, active compounds read low 1.04 | locus YIL066C, strain RNR3, active compounds read low 1.01 | locus YIL073C, strain SPO22, active compounds read low 1.03 | locus YIL125W, strain kgd1, active compounds read low 1.01 | locus YIR030C, strain dcg1, active compounds read low 1.01 | locus YJL092W, strain hpr5, active compounds read low 0.992 | locus YJL095W, strain BCK1 (second series), active compounds read low 0.934 | locus YJL095W, strain BCK1, active compounds read low 1.03 and 0.976 | locus YJL115W, strain asf1, active compounds read low 1.01 | locus YJL129C, strain trk1, active compounds read low 0.956 | locus YJL134W, strain LCB3, active compounds read low 0.995 | locus YJL154C, strain vps35, active compounds read low 1.01 | locus YJL164C, strain tpk1, active compounds read low 0.946 | locus YJL166W, strain qcr8, active compounds read low 0.945 | locus YJL168C, strain set2, active compounds read low 1.03 | locus YJL187C, strain SWE1 (second series), active compounds read low 1.04 | locus YJL187C, strain SWE1, active compounds read low 0.937
